# Source: PubChem BioAssay (NCI)
# About 83,000 compounds went through this panel and 20% of them were active in at least one assay; those are over-represented in the sample as a whole.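 In brief: 96-well plates, 48 h treatment, single concentration, percent growth endpoint.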 Activity calls are given as the source filed them. Rule for the calls: active = growth percent below 10; inactive = the rest.
# Test system: HT29 colon
# Assay: NCI-60 one-dose screen, 48 h (100 = growth as untreated, 0 = no growth, -100 = all killed)
# Settings: 10 µM unless noted
row,Compound,growth
1,Cc1cc2c(c(C)c1Cl)C(=O)/C(=C/c1ccco1)O2,98.3% (inactive)
2,CN(C)CCNc1cc(-c2ccccc2)nc2ccccc12,-42.2% (active)
3,COc1ccc(CCN2CCC(CN(C)Cc3cnn(-c4ccccc4)c3)CC2)cc1,33.5% (inactive)
4,COc1ccc(/C=C/C(=O)c2c(C)nc3ccccc3c2/C=C/c2ccccc2)cc1O,71.6% (inactive)
5,Nc1n[nH]c2ccc([C@@H]3Nc4ccc5[nH]ncc5c4[C@H]4[C@H]5CCC(C5)[C@H]43)cc12,2.25% (active)
6,O=c1c2cc(F)ccc2sc2c(NCCN3CCCC3)nc3ccccc3c12,13.9% (inactive)
7,COc1ccc2sc(N(Cc3cccnc3)C(=O)c3ccc(C#N)cc3)nc2c1,23.4% (inactive)
8,COC(=O)/C(CCC=C(C)C)=C1\[C@@H](OC(C)=O)C[C@@]2(C)[C@H]1C[C@@H](O)[C@H]1[C@@]3(C)CC[C@H](NC(=O)c4cnccn4)[C@@H](C)[C@@H]3CC[C@@]12C,99% (inactive)
9,CCOc1ccc(Nc2ccnc3cc(Cl)ccc23)cc1,1.61% (active)
10,O=C(Nc1ccsc1C(=O)NC1CCCCC1)c1ccc(F)cc1,92.9% (inactive)
11,CCn1c(-c2nonc2Nc2ccc(OC)cc2)nc2ccccc21,102% (inactive)
12,COc1ccc(/C=C2\N=C(c3ccccc3)N(c3ccc(-c4nc5ccc(C)cc5s4)cc3)C2=O)cc1,88.9% (inactive)
13,CSc1nc2c(c(=O)[nH]1)N=C1c3ccccc3C(=O)C1C(c1ccccc1)N2 (centres undefined),5.89% (active)
14,CC1(C)CC2(C)OC2C2(C1)N=NC(=Nc1ccccc1)O2 (centres undefined),25.1% (inactive)
15,COC(=O)/C(=C\c1c(-c2ccccc2)[nH]c2ccccc12)S(C)(=O)=O,8.37% (active)
16,O=C(NN1C(=O)CSC1c1ccc(Cl)cc1)c1[nH]c2ccc(F)cc2c1-c1ccccc1 (centres undefined),19.2% (inactive)
17,CC(=O)n1cc(-c2c[nH]c3ccccc23)c(-c2ccc(Cl)cc2)n1,95.9% (inactive)
18,O=C(N/N=C/c1ccccc1Cl)C(=O)Nc1cccc(C(F)(F)F)c1,97.4% (inactive)
19,COc1cccc2cc(N(C)c3nc(C)nc4ccsc34)ccc12,-10.3% (active)
20,O=C(Cn1cc(COc2ncnc3c2cnn3-c2ccccc2)nn1)Nc1cccc2ccccc12,102% (inactive)

row,Compound,growth
1,CCC1=C[C@]2(C3CC(=O)N(c4ccccc4)C3=O)CC(C(C)(C)C)C[C@@H]2[C@@H]2C(=O)N(c3ccccc3)C(=O)[C@H]12 (some centres undefined),74.3% (inactive)
2,CCCN1CCN(c2ccc3nc(-c4ccc5nc(-c6cc(OC)ccc6OC)[nH]c5c4)[nH]c3c2)CC1,-23.2% (active)
3,COc1ccc2c(c1)C=C1CSCC3=Cc4cc(OC)ccc4OC13O2,6.74% (active)
4,COc1ccc(-c2nc(-c3ccccn3)c(-c3ccccn3)n2CC(C)C)cc1OC1CCCC1,12.2% (inactive)
5,CCN1C(=O)N(CC)C2C1NC(=S)N2/N=C/C=C/c1ccccc1OC (centres undefined),2.77% (active)
6,O=C(c1nc2ccccc2[nH]1)C1C(c2ccc([N+](=O)[O-])cc2)C2CC3CCCCC3N2[C@@]12C(=O)Nc1cc(Cl)ccc12 (some centres undefined),18.5% (inactive)
7,COc1cc(-c2c3c(c(Br)n2Cc2ccccc2)-c2nc(N)sc2CC3)cc(OC)c1OC,105% (inactive)
8,Cn1c(C(=O)c2cccc3ccccc23)nc2ccccc21,20.7% (inactive)
9,C1=CC2(C=C1)OC21CCC2(C=CC3(C2)OC3C2CCCCC2)CC1 (centres undefined),110% (inactive)
10,O=C1/C=C/[C@@H](O)[C@@H]2C[C@@H](O)C[C@H]2/C=C/CCCCO1,2.63% (active)
11,CS(=O)(=O)Nc1ccc(C(=O)NC(C(=O)NO)c2ccc(-c3cccc(F)c3)cc2)cc1 (centres undefined),53.2% (inactive)
12,CCN1CCN(c2cc(C)c3cc(NC(=O)c4ccc(OC)c(OC)c4)ccc3n2)CC1,13% (inactive)
13,Cc1ccc(OCCCCCCNCCO)c(C)c1,22.4% (inactive)
14,CCOc1ccc2nc(C)cc(Nc3ccc(Br)cc3)c2c1,77.8% (inactive)
15,Cn1c2c(c(=O)[nH]c1=O)NC1=C(C(=O)c3ccccc31)C1(C=C(O)c3ccccc31)N2 (centres undefined),113% (inactive)
16,CC(C)(C)c1ccc(C2CC(=O)C3=C(C2)Nc2ccccc2N(C(=O)c2ccccc2Cl)C3c2ccc(F)cc2)cc1 (centres undefined),-9.44% (active)
17,Oc1ccc(-c2nc(-c3ccc4oc5ccc(-c6[nH]c(-c7ccc(O)cc7)nc6-c6ccccc6)cc5c4c3)c(-c3ccccc3)[nH]2)cc1,34.6% (inactive)
18,CN(CCc1ccccc1)C(=S)N(C(=O)c1ccc([N+](=O)[O-])cc1)c1ccc(Cl)cc1,92.7% (inactive)
19,Nc1no[n+]([O-])c1-c1nnc2c(n1)-c1ccccc1C2=O,57.1% (inactive)
